High-throughput results from PubChem.
GSH bead fluor = compound fluorescence on glutathione beads, profiling panel, artefact control, biophysical, 488/530 nm, flow cytometry; GSH beads flow cytometry, compound fluorescence 488/530 nm; active compounds read high; fluorescence (KMESF) at 10 µM; 0.25% of 190,000 active; in the data active means fluorescence above about 89;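 further: glutathione beads carrying GST-tagged Bcl family fusion proteins plus one bare bead set; values are compound well signal with DMSO vehicle wells as background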
Avidin bead fluor = green autofluorescence of compounds with avidin beads – biophysical, 488/530 nm, flow cytometry, artefact control, profiling panel. compound fluorescence 488/530 nm; active compounds read high. fluorescence (KMESF) at 10 µM. 0.38% of 220,000 active; in the data active means fluorescence above about 47
RGS16-Gao = modulators of RGS16 binding to Galphao, primary screen, biochemical, human proteins, multiplexed bead flow cytometry. bead-based flow cytometry RGS16-Galphao binding, fluorescence; actives lie on both sides. AID 1441, 2008. binding response (% of control), % at 10 µM. 0.38% of 220,000 active. Regulator of G-protein signaling 16 (Homo sapiens) + Guanine nucleotide-binding protein …;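 further: Galphao activated by GDP with aluminum fluoride before binding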
Target sequence (O15492 whole entry, looked up): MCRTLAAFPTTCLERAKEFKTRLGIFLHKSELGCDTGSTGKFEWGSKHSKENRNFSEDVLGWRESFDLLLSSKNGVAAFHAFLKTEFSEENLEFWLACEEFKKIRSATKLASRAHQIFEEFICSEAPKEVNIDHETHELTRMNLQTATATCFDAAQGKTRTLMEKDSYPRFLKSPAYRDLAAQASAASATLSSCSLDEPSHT
Target sequence (P09471 whole entry, looked up): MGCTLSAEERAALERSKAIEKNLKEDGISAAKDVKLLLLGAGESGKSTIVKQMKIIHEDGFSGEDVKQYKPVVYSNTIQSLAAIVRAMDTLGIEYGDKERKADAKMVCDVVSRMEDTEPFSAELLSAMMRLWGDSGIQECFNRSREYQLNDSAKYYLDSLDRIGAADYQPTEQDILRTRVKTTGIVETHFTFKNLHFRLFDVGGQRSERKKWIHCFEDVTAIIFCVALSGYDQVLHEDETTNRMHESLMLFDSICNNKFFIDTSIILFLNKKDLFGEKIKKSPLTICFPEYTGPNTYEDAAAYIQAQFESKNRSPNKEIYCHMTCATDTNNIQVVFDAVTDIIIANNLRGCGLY
RGS8-Gao reg = RGS8-Galphao binding modulators, primary screen, biochemical, multiplexed bead flow cytometry; AID 1423, 2008; actives lie on both sides; response (percent of control binding), % at 10 µM; 0.34% of 220,000 active; Guanine nucleotide-binding protein G(o) subunit alpha (Homo sapiens), P09471; in the data active means response below about 60% or above about 140%; inactive means in between;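 further: Galphao activated as the GDP aluminium fluoride complex binding bead-coupled RGS8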
Target sequence (P09471 whole entry, looked up): as above
RGS4-Gao reg = modulators of RGS4 binding to Galphao, primary screen, biochemical, multiplexed bead flow cytometry. Guanine nucleotide-binding protein G(o) subunit alpha (Homo sapiens), P09471. actives lie on both sides. binding response (% of control), % at 10 µM. 0.33% of 220,000 active; in the data active means binding response below about 49% or above about 150%; inactive means in between;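 further: fluorescent Galphao activated with aluminum fluoride binding bead-coupled RGS4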
RGS7-Gao = RGS7-Galphao binding modulators, primary screen, biochemical, multiplexed bead flow cytometry | Guanine nucleotide-binding protein G(o) subunit alpha (Homo sapiens), P09471 | actives lie on both sides | binding response (% of control), % at 10 µM | 0.35% of 220,000 active | AID 1439, 2008; in the data active means binding response below about 49% or above about 150%; inconclusive means no clear call, values can overlap the other calls; inactive means in between;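 further: fluorescent Galphao held in activated GDP-AlF4 state binding bead-coupled RGS7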
RGS-Gao = modulators of RGS–Galpha-o binding, primary screen, biochemical, multiplexed beads, flow cytometry, RGS4/7/8/16/19. shares compounds with RGS16-Gao. multiplexed bead flow cytometry. RGS4–Galpha-o binding response, % at 10 µM. 99% of 1,600 active. AID 1504, 2009;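 further: fluorescently labeled Galpha-o bound to GDP with aluminium fluoride binding biotinylated RGS beads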
Avidin counter = disruption of biotin probe capture by avidin, counter-screen for RGS protein interaction modulators, biochemical, flow cytometry, bead-based; shares compounds with RGS16-Gao; streptavidin beads, fluorescein-biotin binding; inhibition, % at 10 µM; 1,700 tested, under 10 active;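 active means inhibition above 50%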;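 further: median green fluorescence of gated singlet beads compared with DMSO control wells; 0% = DMSO wells and 100% = complete loss of bead fluorescence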
RGS8-Gao single = RGS8-Galphao binding modulators, confirmation, biochemical, multiplexed bead flow cytometry, single concentration; binding response (% of control), % at 10 µM; bead-based flow cytometry RGS8-Galphao binding, fluorescence; actives lie on both sides; 3% of 1,700 active; shares compounds with RGS16-Gao; in the data active means binding response below about 72% or above about 130%; inactive means in between;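 further: Galphao activated as GDP AlF4 complex before binding bead RGS8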
RGS7-Gao confirm = RGS7-Galphao binding modulators, confirmation, biochemical, multiplexed bead flow cytometry, single concentration | response (percent of control binding), % at 10 µM | shares compounds with RGS16-Gao | bead-based flow cytometry RGS7-Galphao binding; actives lie on both sides | 7.8% of 1,700 active; in the data active means response below about 75% or above about 130%; inactive means in between;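 further: fluorescent Galphao activated with GDP and aluminum fluoride binding bead-coupled RGS7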
RGS16-Gao single = modulators of RGS16-Galphao protein binding, confirmation, biochemical, single concentration, multiplexed bead flow cytometry. shares compounds with RGS16-Gao. AID 1838, 2009. 4% of 1,700 active. bead-based flow cytometry; actives lie on both sides. response (% of control binding), % at 10 µM; in the data active means response below about 74% or above about 130%; inactive means in between;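 further: Galphao activated as the GDP aluminium fluoride complex binding bead-coupled RGS16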
RGS4-Gao confirm = modulators of RGS4-Galphao protein binding, confirmation, biochemical, single concentration, multiplexed bead flow cytometry. shares compounds with RGS16-Gao. actives lie on both sides. binding response (% of control), % at 10 µM. 4% of 1,700 active; in the data active means binding response below about 74% or above about 130%; inactive means in between
RGS19-Gao conf = regulators of RGS19-Galphao binding, confirmation, biochemical, single point, multiplexed bead flow cytometry; shares compounds with RGS16-Gao; bead-based flow cytometry RGS19-Galphao binding; actives lie on both sides; response (percent of control binding), % at 10 µM; 5% of 1,700 active; in the data active means response below about 50% or above about 160%; inactive means in between;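 further: 100% = no compound control and 0% = blank background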
The depositor's hits bear a star; ? = inconclusive; nt = no result shown; + = active, no number; [ ] = dose if it differs, or a comment. This is a sample that favours compounds with a hit; in the whole collection about 1.2% have one here. Unless noted, how the calls were made is not given here.

SMILES	GSH bead fluor	Avidin bead fluor	RGS16-Gao	RGS8-Gao reg	RGS4-Gao reg	RGS7-Gao	Avidin counter	RGS8-Gao single	RGS7-Gao confirm	RGS16-Gao single	RGS4-Gao confirm	RGS19-Gao conf	others
CC(=O)Nc1ccc(C(=O)NCC(=O)OCc2c(F)cccc2Cl)cc1	11	9	101	100	100	102	nt	nt	nt	nt	nt	nt
Cc1oc2ccc(O)c(CN(C)C)c2c1C(=O)c1ccccc1	12	16	275	153*[activator]	123	122	1	100	100	98	97	108	RGS-Gao=123*
CCCCN(C(=O)c1ccc(Cl)c([N+](=O)[O-])c1)c1c(N)n(CCC)c(=O)[nH]c1=O	7	26	110	103	105	106	nt	nt	nt	nt	nt	nt
COc1ccc(OC)c(/C(O)=C/C(=O)C(=O)Nc2cc(C)ccc2OC)c1	29	-1	710	82	49*	68	0	89	75*	87	84	127
CCCSc1nc(C)c(CC(=O)OCC)c(=O)[nH]1	48	8	99	102	98	104	nt	nt	nt	nt	nt	nt
O=C(CSc1nc2ccccc2s1)N/N=C/c1ccco1	10	4	101	102	98	100	nt	nt	nt	nt	nt	nt
CSCCC(NC(=O)c1cccc([N+](=O)[O-])c1)c1nc2ccccc2[nH]1 (stereo unspecified)	9	4	105	109	100	100	nt	nt	nt	nt	nt	nt
CCOC(=O)/C(C#N)=C/Nc1cc(OC)ccc1OC	9	4	120	106	103	107	nt	nt	nt	nt	nt	nt
CCc1nnc(NC(=O)c2cccc(S(=O)(=O)N3CCN(c4ccccc4)CC3)c2)s1	27	5	145	127	140	150*[activator]	0	103	102	103	105	108	RGS-Gao=140*
COc1ccccc1NC(=O)C1CCCCC1	26	90*	100	97	107	158*[activator]	nt	nt	nt	nt	nt	nt	RGS-Gao=107*
CC1CCCC(C)N1C(=O)CN1C(=O)C(C)(C)Oc2ccc(C(=O)NC3CCCCC3)cc21 (stereo unspecified)	54	4	3	nt	108	91	-1	100	101	101	98	92
CSc1nncc(/C(C)=N/O)n1	12	6	93	95	96	98	nt	nt	nt	nt	nt	nt
CC(C)c1cc(C(=O)OCC(=O)NC(=O)NCc2ccco2)c(O)c(C(C)C)c1	9	9	105	101	103	?	nt	nt	nt	nt	nt	nt
COc1ccc2[nH]c(=O)c(CN(C(=O)c3cccnc3)c3ccccc3C)cc2c1	nt	118*	280*[activator]	142*[activator]	307*[activator]	?	1	96	56*	73*	72*	39*
COC(=O)CC(NC(=O)Nc1ccc(C)cc1)c1cccc([N+](=O)[O-])c1 (stereo unspecified)	11	1	20*	26*	28*	4.0*	0	104	101	104	100	116
O=C(CN1CCOCC1)Nc1ccccc1-c1ccccc1	20	5	86	91	88	87	nt	nt	nt	nt	nt	nt
CCC1(C(=O)OC)NC(c2cccc(F)c2)C2C(=O)N(C)C(=O)C21 (stereo unspecified)	17	23	104	101	100	103	nt	nt	nt	nt	nt	nt
O=C1CN(C(=O)CNCc2cccc(Cl)c2)c2ccccc2N1	nt	6	92	97	90	?	nt	nt	nt	nt	nt	nt
O=C(NC12CC3CC(CC(C3)C1)C2)N(Cc1ccccc1)Cc1ccncc1	10	10	103	98	100	102	nt	nt	nt	nt	nt	nt
N#C/C(=C/c1ccc(N2CCOCC2)o1)C(=O)Nc1ccccc1	21	55*	249	104	159*[activator]	198*[activator]	-1	103	108	105	105	79
CC(c1ccon1)N(C)C(=O)CCc1nnc(C2(c3ccc(Cl)cc3)CCC2)o1 (stereo unspecified)	9	3	100	103	101	107	nt	nt	nt	nt	nt	nt
O=C(C[n+]1cccc(CNC(=O)c2ccc(OC(F)F)cc2)c1)Nc1ccc(F)cc1	18	1	21*	91	116	121	0	105	106	105	107	118	RGS-Gao=116*
CSc1nc(-c2ccccc2)nn1S(=O)(=O)c1ccc(Cl)cc1	12	9	86	91	87	84	nt	nt	nt	nt	nt	nt
COc1cc(OC)cc(C(=O)NC2=NCCS2)c1	15	10	102	95	97	102	nt	nt	nt	nt	nt	nt
Cc1ccc(OCc2nnnn2-c2ccccc2)cc1	17	10	132	106	105	106	nt	nt	nt	nt	nt	nt
COc1cccc(NC(=S)N(CCN(C)C)C(C)c2ccncc2)c1 (stereo unspecified)	nt	10	100	100	97	?	nt	nt	nt	nt	nt	nt
Cc1ccc(-c2nc(SCC(=O)N(C)C3CCS(=O)(=O)C3)[nH]c2-c2ccc(C)cc2)cc1 (stereo unspecified)	10	9	100	100	99	97	nt	nt	nt	nt	nt	nt
CSc1ccc(S(=O)(=O)N(CC(=O)NN=C2CCN(C)CC2)c2ccc(C)cc2)cc1	11	63*	101	99	112	174*[activator]	1	102	125*[activator]	113	112	195*[activator]	RGS-Gao=112*
